This is a sample that favours compounds with a hit; in the whole collection about 8.1% have one here.
Gal4-VP16 FLuc = VP16 counterscreen qHTS for inhibitors of ROR gamma transcriptional activity | Drosophila S2 Gal4-VP16 UAS-luciferase, luminescence, 20 h | Potency, µM (top dose mostly 53.6 µM), inactives show at the highest dose activity, negative = inhibition, hits mostly inhibitors | 3.5% of 310,000 active | AID 2546, 2010;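 further: Gal4-VP16 expression switched on by copper sulfate through the metallothionein promoter; on the % scale 0 is the no-effect control and ±100 the full control effect; nearly all actives have a fitted effect of over 50% in size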
Sfp PPTase inh = qHTS Assay for Inhibitors of Bacillus subtilis Sfp phosphopantetheinyl transferase (PPTase); Potency, µM, without a hit: largest response in the series, negative = inhibition, actives largely listed as inhibitors; 4'-phosphopantetheinyl transferase ffp (Bacillus subtilis), Q9F4F7; Biochemical Sfp PPTase activity, qHTS; AID 1490, 2009; 3.5% of 310,000 active;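 further: the enzyme is Sfp with the accession as filed and its product quenches rhodamine fluorescence; 0% = enzyme reaction without inhibitor and -100% = no enzyme wells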
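After 15 min at room temperature with compound, 15 nM Sfp received 5 uM rhodamine-CoA plus 12.5 uM BHQ-2-ybbR (50 mM Hepes pH 7.6, 10 mM MgCl2). Rate came from the fluorescence difference over 30 min, ex 525/em 598 nm.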
PINK1 expr mod = A Quantitative High throughput Screen to Identify Chemical Modulators of PINK1 Expression; PINK1 immunofluorescence, high-content cytometry, 24 h; Potency, µM (doses to about 76.6 µM), without a hit: at the highest dose activation (PINK1 increase), usual class: activators; 0.2% of 410,000 active; AID 624263, 2012; active means well fitted activation curve with a large enough effect; inconclusive means small, poorly fitted or top-dose-only effect; cell line not stated here; further: % of control where 0% means no effect; nearly all actives have a fitted effect of over 65% in size
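PINK1 protein, normally rapidly degraded, was detected by immunofluorescence after 24 hour compound treatment of a stable cell line. Titration data (5 concentrations) came from laser-scanning cytometry, with CCCP-treated wells as controls.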
ClpP mod = qHTS Assay for Activators of ClpP; ATP-dependent Clp protease proteolytic subunit (Bacillus subtilis (strain 168)), P80244; purified B. subtilis ClpP, FRET peptide cleavage, 20 min; Potency, µM (doses to about 57.5 µM), without a hit: top-dose activity change, negative = active; 1.9% of 340,000 active; active means well fitted falling curve with a large enough effect; inconclusive means small, poorly fitted or top-dose-only effect; inactive means no such curve, though single readings can be large or run the other way; further: the source files actives as falling curves though it sought activators and does not explain the sign; nearly all actives have a fitted effect of over 65% in size
Target sequence (P80244 whole entry, looked up): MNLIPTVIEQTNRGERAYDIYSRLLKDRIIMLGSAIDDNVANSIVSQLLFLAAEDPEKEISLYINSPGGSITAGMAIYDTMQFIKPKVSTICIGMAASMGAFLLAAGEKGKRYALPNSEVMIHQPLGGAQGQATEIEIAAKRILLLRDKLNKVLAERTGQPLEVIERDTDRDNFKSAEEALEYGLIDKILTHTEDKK
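Purified B. subtilis ClpP, 10 microg/mL final in Tris/HCl pH8 with KCl, BSA, glycerol and Tween-20, cleaved an Abz/nitrotyrosine-quenched decapeptide. Fluorescence (ex 320, em 430) was read at 0 and 20 min at room temperature. Delta was normalized to 5.8 microM ADEP and DMSO/no-enzyme controls.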
Epigenetic derep = Quantitative High-Throughput Screen for Regulators of Epigenetic Control | murine LDR cells, GFP reporter derepression, 30 h | Potency, µM (doses to about 53.9 µM), inactives show at the top dose GFP activation, usual class: activators | AID 1865, 2009 | 0.2% of 280,000 active; further: % of control where 0% means no effect; nearly all actives have a fitted effect of over 60% in size
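Murine LDR cells carrying a silenced, genomically integrated CMV-driven GFP reporter were exposed to compound for 30 hours at 37 C. After PBS washes, GFP-positive cells (20–120 um objects) were counted by laser-scanning microplate cytometry.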
RORgamma inh = qHTS for inhibitors of ROR gamma transcriptional activity; Nuclear receptor ROR-gamma (Mus musculus), P51450; Drosophila S2 Gal4-RORgamma UAS-luciferase reporter, 20 h; Potency, µM (highest dose often 53.6 µM), for inactives: at the top dose activity change, negative = inhibition, hits mostly inhibitors; 5.4% of 310,000 active; AID 2551, 2010; further: on the % scale 0 is the no-effect control and ±100 the full control effect; nearly all actives have a fitted effect of over 60% in size
Target sequence (P51450 whole entry, looked up, the tested form may be a part): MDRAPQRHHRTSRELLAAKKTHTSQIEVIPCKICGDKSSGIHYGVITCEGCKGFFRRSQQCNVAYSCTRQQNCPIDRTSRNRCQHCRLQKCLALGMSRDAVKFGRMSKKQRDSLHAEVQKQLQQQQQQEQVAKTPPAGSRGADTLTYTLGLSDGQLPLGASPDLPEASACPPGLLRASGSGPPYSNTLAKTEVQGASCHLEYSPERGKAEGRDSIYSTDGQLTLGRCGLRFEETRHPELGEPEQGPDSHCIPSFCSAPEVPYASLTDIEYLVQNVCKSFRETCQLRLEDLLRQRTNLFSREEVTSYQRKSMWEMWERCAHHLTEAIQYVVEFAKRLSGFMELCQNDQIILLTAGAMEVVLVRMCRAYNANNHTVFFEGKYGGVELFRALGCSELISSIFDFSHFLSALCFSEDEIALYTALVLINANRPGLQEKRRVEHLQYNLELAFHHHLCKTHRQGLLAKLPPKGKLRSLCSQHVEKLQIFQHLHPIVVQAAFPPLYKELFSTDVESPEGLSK
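Drosophila Schneider cells stably carrying a metallothionein-driven Gal4 DBD–ROR gamma fusion and a UAS-Photinus luciferase reporter were exposed to compound for 1 hr, then induced with copper sulfate (700 uM final) for 20 hr at ambient temperature before luminescence reading.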
An asterisk follows results filed as active; ? = inconclusive; . = no result shown; [ ] = another dose, or the depositor's remark. Unless noted, the call rests on the fitted dose curve; in most records, active means well fitted curve in the direction sought with a large enough effect; inconclusive means small, poorly fitted or top-dose-only effect, or another doubt; inactive means no such curve, though single readings can be large; an effect the other way counts as inactive or inconclusive. Potency means the concentration at half of the fitted maximal effect.

SMILES	Gal4-VP16 FLuc	Sfp PPTase inh	PINK1 expr mod	ClpP mod	Epigenetic derep	RORgamma inh
CCOC(=O)C1C(c2cc(OC)c(O)c(OC)c2)NC(=S)NC1(O)C(F)(F)F (stereo unspecified)	8%	-8%	4%	1%	-1%	8%
Cc1cc(-c2nnc(CCC(=O)NCc3cc(F)cc(C(F)(F)F)c3)o2)no1	20%	14%	1%	28µM*	.	?
O=C(COc1ccc(Cl)cc1)NNC(=S)NCc1ccccc1	5.6µM*	19%	0%	.	.	1.1µM*
Cc1nn(-c2ccc(N3CCCC3)nn2)c(C)c1CCC(=O)N1CCN(c2ccc(F)cc2)CC1	.	.	2%	0%	4%	.
O=C(CSCCO)Nc1ccc(C2CCCCC2)cc1	5.6µM*	-11%	5%[38.3 µM]	-6%	-1%	0%
Cc1oc(-c2cc(F)ccc2F)nc1CN1CCN(c2ncnc3ccccc23)CC1	?	40µM*	1%	-3%	0%	?
COc1ccc(NC(=S)NCCc2ccc(F)cc2)c(OC)c1	?	6%	-1%	.	-2%	?
C=C1C2CC[C@@]3(C)C(c4ccoc4)OC(=O)C[C@@]13OC1CC(=O)C(C)(C)C(C(O)C(=O)OC)[C@]12C (stereo partly specified)	-4%	11%	.	.	1%	0%
O=C(Nc1cccc(C(F)(F)F)c1)N1CC2CCCN2c2ccccc21 (stereo unspecified)	.	.	1%	-13%	0%	.
O=C(/C=C/c1cccc([N+](=O)[O-])c1)n1cnc2ccccc21	-7%	3%	-1%	.	0%	11µM*
O=C(c1ccccc1-c1nc2ccccc2[nH]1)N1CCCCC1	-3%	5%	1%	28µM*	-1%	-3%[10 µM]
Cn1nccc1C(=O)N/N=C/c1c(O)ccc2ccccc12	2.8µM*	14%	5%	-4%	.	3.2µM*
CCOc1ccccc1NC(=O)C(=O)N/N=C/c1cc(Br)ccc1O	?	8%	5%	.	0%	1.8µM*
CCOc1ccc(C(=O)Nc2ccc(C(=O)OCc3cc(=O)n4nc(CC)sc4n3)cc2)cc1	.	.	2%	-15%	-4%	.
CS(=O)(=O)c1ccc2nc(NC(=O)c3ccccc3)sc2c1	?	15%	0%	1%	.	11µM*
O=C(NCCc1nnc2n1CCN(Cc1ccc(F)c(F)c1)CC2)c1ccoc1	.	.	2%	.	.	.
O=C(CSc1nnc(-c2ccc(Cl)cc2)n1Cc1ccco1)Nc1ccc2c(c1)OCCO2	1%	32µM*	-2%[38.3 µM]	1%	1%	?
Cc1ccc(-n2c(C)cc(/C=N/NC(=O)CN(c3ccc(C)cc3C)S(C)(=O)=O)c2C)cc1	-21%	12%	6%	-2%	5%	?
O=C(NCC1CCCO1)c1ccc2nc(N3CCCCC3)sc2c1 (stereo unspecified)	?	-1%	1%	-22%	-1%	7.1µM*
O=C(/C=C/c1cccnc1)c1ccc(F)c(F)c1	?	63µM*	19%	.	.	?
O=C(NN=C1CCN(Cc2ccccc2)CC1)c1ccccc1O	?	12%	-1%	.	0%	10µM*
COc1cccc(-n2nnnc2SCC(=O)Nc2ccccc2OC)c1	2%	22%	7%	-2%	.	4%
O=C(N/N=C/c1ccc[nH]1)c1ccccc1O	5.6µM*	6%	-2%	.	2%	1.3µM*
Cc1ccccc1NCc1ccc(O)c2ncccc12	11µM*	3%	11µM*	4%	?	11µM*
O=S(=O)(c1ccc2c(c1)OCCO2)N1CCN(CCc2ccccc2)CC1	.	.	0%	-5%	.	.
SMILES	Gal4-VP16 FLuc	Sfp PPTase inh	PINK1 expr mod	ClpP mod	Epigenetic derep	RORgamma inh
O=S(=O)(NCCNc1ncc(C(F)(F)F)cc1Cl)C(F)(F)F	?	20%	40µM*	.	-2%	?
OC(COc1ccc2cc(Br)ccc2c1)CN1CCCC1 (stereo unspecified)	?	79µM*	-6%[38.3 µM]	1%	-1%	14%
COc1ccc(-c2nc(CSCC(=O)NCc3ccc4c(c3)OCO4)c(C)o2)cc1	13µM*	10%	1%	1%	2%	13µM*
Cc1ccn2c(C(=O)N/N=C\c3cccs3)c(C)nc2c1	1%[0.365 µM]	9%	?	1%	-12%	?
CC(=O)N1c2c(ccc3ccccc23)C(C)CC12CCCCC2 (stereo unspecified)	1%	3%	2%	0%	0%	-17%
COc1cc(-c2cc(C(=O)NCc3ccco3)c3ccccc3n2)cc(OC)c1OC	-1%	-14%	4%	0%	.	-9%
NC(=S)n1[nH]c(-c2ccc([N+](=O)[O-])cc2)c(N=Nc2ccc(O)cc2)c1=O	-4%	-28%	1%	-2%	3%	1%
Cc1ccccc1S(=O)(=O)Nc1nc2ccccc2nc1N1CCc2ccccc2C1	?	-8%	5%	?	1%	0%
CO[C@H]1C[C@@H]2CC[C@@H](C)[C@@](O)(O2)C(=O)C(=O)N2CCCC[C@H]2C(=O)O[C@H]([C@H](C)C[C@@H]2CC[C@@H](OCCO)[C@H](OC)C2)CC(=O)[C@H](C)/C=C(\C)[C@@H](O)[C@@H](OC)C(=O)[C@H](C)C[C@H](C)/C=C/C=C/C=C/1C	?	-16%	.	.	.	?
O=C(N/N=C1/C[C@@H](O)[C@@H](O)[C@@H]2[C@@H]3C(=O)N(c4cccc(Oc5ccccc5)c4)C(=O)[C@H]3CC[C@@H]12)OCc1ccccc1	-8%[10 µM]	5%	.	.	0%[10.1 µM]	4%[10 µM]
c1ccc(-c2cnc(CSc3ncnc4sccc34)o2)cc1	?	50µM*	-4%	0%	0%	?
CCOC(=O)C(Sc1nn(C)c(=S)s1)C(C)=O (stereo unspecified)	3%	50µM*	4%[38.3 µM]	0%	7%	-7%
CCn1c2ccccc2c2cc(/C=N/n3cn[nH]c3=S)ccc21	7.1µM*	-25%	-7%[38.3 µM]	14%	0%	1.1µM*
C=C(CO)C1Cc2c(ccc3c(=O)c4c(oc23)COc2cc(OC)c(OC)cc2-4)O1 (stereo unspecified)	-14%	-9%	.	.	-3%	-4%
CCCN1C(=O)C(NC(=O)c2ccccc2OC)(C(F)(F)F)C(C(=O)OC)=C1C (stereo unspecified)	.	.	0%	0%	-1%	.
O=[N+]([O-])c1cccc(/C=N/n2c(-c3cccnc3)n[nH]c2=S)c1	-27%	?	2%	1%	-2%	?
COc1cccc(/C=C(/C#N)c2ccc(F)cc2)c1OCc1cccc(C(=O)O)c1	-9%	-1%	3%	-2%	0%	0%
O=C1SC(Nc2ccccc2)C(=O)N1c1ccccc1 (stereo unspecified)	.	.	2%	-2%	.	.
Cc1nonc1CN(C)C(=O)C1CC12CCN(C(=O)/C=C/c1cccc(Cl)c1)CC2 (stereo unspecified)	.	.	0%	.	.	.
COc1ccc(N/N=C(/C(N)=O)C2=NC(C)(C)Cc3ccccc32)cc1	1%	28µM*	-1%	1%	-1%	?

Compound activity as filed in PubChem.
